According to the supplement of paper PMC11732987, “Enantioselective OTUD7B fragment discovery through chemoproteomics screening and high-throughput optimisation” (Communications Chemistry, 2025):
Unmarked numbers belong to inactive results.

Compound: ClCC(=O)N1CCCC1=O
Test: log2 ratio of Biotin-Ahx-Ub-VS probe labelling (fragment/DMSO); higher = less target engagement (more negative = stronger competition), active = hit call of the paper (q ≤ 0.05, log2 ratio ≤ -1)
Conditions: compound concentration: 200 uM; treatment time: 3 h
Protocol: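 Competitive ABPP in HEK293T cell lysate. Lysates were treated with each chloroacetamide fragment at 200 µM for 3 h, then with Biotin-Ahx-Ub-VS (0.5 µM, 1 h), NeutrAvidin-enriched and analysed by diaPASEF LC-MS/MS. Protein LFQ was median-normalised; average log2 ratio is fragment/DMSO from an unpaired t-test (n=3 treated, n=44 DMSO). Hits: q ≤ 0.05, log2 ratio ≤ -1, unique peptides ≥ 2.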

UniProt Q9Y5K5, sequence (Q9Y5K5 whole entry): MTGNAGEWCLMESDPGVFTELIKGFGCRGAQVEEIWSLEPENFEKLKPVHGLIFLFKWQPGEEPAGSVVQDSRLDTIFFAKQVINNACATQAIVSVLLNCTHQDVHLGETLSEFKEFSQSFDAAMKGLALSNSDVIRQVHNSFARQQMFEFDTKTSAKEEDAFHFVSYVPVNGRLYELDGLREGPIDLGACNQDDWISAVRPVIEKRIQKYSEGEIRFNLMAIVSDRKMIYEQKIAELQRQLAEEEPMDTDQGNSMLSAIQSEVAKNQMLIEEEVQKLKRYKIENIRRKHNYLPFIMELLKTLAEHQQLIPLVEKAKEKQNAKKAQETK
UniProt Q9P2H5, sequence (Q9P2H5 whole entry): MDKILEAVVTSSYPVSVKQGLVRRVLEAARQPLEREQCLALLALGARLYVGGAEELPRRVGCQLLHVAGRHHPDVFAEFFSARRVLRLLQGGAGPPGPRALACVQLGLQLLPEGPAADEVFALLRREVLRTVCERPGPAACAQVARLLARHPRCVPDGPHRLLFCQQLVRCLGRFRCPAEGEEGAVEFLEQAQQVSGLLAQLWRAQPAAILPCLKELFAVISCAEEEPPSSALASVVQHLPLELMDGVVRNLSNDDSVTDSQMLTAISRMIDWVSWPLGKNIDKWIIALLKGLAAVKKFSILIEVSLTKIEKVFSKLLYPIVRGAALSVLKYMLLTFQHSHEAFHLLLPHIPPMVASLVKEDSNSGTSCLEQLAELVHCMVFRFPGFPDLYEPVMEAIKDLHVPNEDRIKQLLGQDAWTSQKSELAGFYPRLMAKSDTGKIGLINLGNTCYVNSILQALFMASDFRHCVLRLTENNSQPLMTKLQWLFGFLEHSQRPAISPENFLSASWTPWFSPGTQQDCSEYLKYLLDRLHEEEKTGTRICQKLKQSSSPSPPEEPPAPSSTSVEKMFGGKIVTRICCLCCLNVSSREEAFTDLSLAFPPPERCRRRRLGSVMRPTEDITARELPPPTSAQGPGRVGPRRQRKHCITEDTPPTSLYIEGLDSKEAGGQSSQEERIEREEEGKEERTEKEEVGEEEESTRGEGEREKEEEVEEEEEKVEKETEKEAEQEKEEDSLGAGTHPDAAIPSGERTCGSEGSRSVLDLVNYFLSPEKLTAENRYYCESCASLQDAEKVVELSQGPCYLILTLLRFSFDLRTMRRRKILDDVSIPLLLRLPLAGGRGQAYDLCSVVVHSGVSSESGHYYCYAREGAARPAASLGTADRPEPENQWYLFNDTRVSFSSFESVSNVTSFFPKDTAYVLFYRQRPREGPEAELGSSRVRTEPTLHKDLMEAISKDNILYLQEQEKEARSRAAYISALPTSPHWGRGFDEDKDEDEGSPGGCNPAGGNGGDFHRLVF
UniProt Q92905, sequence (Q92905 whole entry, looked up): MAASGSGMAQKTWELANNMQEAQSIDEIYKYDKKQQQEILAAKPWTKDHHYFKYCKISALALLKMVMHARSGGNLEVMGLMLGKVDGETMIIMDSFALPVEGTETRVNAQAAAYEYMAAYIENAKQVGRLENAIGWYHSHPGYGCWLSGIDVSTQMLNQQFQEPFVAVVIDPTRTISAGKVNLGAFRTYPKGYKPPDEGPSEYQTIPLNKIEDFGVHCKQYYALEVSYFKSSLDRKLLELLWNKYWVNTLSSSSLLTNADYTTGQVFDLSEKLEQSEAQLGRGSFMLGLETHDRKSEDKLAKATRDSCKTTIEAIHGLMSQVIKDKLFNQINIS
UniProt Q8TE49, sequence (Q8TE49 whole entry): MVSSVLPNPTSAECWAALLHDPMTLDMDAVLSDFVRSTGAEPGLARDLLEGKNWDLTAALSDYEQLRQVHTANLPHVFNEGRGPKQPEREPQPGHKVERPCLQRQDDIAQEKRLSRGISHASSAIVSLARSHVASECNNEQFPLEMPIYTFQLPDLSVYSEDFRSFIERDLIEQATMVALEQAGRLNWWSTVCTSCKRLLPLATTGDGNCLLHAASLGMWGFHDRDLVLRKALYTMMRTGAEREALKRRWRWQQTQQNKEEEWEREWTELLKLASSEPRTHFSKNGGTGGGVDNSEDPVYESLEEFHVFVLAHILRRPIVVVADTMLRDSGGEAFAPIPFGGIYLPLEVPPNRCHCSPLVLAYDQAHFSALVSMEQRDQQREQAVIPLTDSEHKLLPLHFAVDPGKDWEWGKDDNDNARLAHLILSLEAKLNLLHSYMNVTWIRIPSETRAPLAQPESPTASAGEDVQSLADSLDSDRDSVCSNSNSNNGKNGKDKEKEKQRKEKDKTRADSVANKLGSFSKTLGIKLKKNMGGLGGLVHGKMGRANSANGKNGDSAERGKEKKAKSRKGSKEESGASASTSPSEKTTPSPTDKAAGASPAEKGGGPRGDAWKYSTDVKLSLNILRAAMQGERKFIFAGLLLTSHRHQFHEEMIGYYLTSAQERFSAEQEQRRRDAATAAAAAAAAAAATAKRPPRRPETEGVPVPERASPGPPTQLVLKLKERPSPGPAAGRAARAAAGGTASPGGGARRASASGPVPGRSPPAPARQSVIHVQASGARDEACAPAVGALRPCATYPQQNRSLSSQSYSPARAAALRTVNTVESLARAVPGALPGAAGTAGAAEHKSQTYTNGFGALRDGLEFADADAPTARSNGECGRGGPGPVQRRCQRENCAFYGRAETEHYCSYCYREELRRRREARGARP
UniProt O00303, sequence (O00303 whole entry): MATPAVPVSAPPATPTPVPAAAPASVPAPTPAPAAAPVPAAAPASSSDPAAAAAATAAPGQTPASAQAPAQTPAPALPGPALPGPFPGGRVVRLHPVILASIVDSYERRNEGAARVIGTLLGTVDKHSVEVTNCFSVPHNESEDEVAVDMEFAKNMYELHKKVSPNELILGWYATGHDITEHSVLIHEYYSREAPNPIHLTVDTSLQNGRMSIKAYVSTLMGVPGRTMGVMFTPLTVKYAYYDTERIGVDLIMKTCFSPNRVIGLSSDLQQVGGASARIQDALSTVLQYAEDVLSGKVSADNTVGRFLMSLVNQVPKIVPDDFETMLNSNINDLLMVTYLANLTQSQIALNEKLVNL
UniProt Q8N6M0, sequence (Q8N6M0 whole entry): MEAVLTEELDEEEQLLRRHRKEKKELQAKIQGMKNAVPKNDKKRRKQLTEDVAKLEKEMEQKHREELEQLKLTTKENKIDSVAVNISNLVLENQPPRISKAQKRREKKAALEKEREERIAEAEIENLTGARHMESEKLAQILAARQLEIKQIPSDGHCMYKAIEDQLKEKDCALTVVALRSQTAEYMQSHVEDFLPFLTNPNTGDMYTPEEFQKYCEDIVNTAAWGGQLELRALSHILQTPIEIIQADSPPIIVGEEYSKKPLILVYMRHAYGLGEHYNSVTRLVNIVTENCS
UniProt P40818, sequence (P40818 whole entry): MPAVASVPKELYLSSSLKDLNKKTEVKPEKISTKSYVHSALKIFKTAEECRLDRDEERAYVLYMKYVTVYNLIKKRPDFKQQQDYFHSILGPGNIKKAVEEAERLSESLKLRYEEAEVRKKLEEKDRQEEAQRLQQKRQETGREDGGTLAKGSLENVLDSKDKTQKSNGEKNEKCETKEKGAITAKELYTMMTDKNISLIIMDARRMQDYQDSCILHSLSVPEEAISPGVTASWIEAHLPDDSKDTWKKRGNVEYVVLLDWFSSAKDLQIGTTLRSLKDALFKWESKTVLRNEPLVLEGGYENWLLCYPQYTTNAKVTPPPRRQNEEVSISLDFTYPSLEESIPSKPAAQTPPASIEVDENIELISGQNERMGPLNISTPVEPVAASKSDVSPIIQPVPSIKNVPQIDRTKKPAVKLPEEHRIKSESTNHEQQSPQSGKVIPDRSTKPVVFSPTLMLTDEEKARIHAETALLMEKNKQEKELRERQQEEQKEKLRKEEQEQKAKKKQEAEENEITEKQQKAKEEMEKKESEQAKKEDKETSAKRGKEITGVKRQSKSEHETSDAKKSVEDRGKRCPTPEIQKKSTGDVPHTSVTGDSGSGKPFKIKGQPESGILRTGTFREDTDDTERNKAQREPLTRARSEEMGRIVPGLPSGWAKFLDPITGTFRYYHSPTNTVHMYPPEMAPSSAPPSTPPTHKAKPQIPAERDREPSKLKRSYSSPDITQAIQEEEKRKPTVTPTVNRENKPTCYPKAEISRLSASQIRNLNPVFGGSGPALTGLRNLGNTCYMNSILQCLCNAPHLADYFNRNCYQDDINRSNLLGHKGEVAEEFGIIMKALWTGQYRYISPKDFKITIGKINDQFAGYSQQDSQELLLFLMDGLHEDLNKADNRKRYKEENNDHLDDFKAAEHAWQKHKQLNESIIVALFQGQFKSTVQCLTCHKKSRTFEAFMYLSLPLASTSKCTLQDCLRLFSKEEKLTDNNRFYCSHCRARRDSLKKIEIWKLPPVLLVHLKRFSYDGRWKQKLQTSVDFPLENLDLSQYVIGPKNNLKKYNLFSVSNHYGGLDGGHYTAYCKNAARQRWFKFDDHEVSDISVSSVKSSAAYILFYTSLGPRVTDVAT

Target	log2 ratio of Biotin-Ahx-Ub-VS probe labelling
COPS5 (UniProt Q92905)	0.159
UniProt Q8TE49	-0.249
OTUD6B (UniProt Q8N6M0)	-0.48
UniProt Q9P2H5	-0.151
ALG13 (UniProt Q9NP73)	0.188
UCHL5 (UniProt Q9Y5K5)	-0.166
USP8 (UniProt P40818)	-0.417
EIF3F (UniProt O00303)	-0.166
